Records with an inconclusive call do not appear. The source made the active and inactive calls. Unless noted, calls come from the whole dose curve; as a rule, active = well fitted curve in the direction sought with a large enough effect; inconclusive = small, poorly fitted or top-dose-only effect, or another doubt; inactive = no such curve, though single readings can be large; an effect the other way counts as inactive or inconclusive.
Assays:
[1] = target: Rap guanine nucleotide exchange factor 4 (Homo sapiens) (UniProt Q8WZA2); test: Confirmatory qHTS for antagonist of cAMP-regulated guanine nucleotide exchange factor 4 (EPAC2) (AID 1645885); details: EPAC2 Rap1B-BODIPY-GDP exchange fluorescence, biochemical; series mostly up to 114 µM; note: nearly all actives have a fitted effect of over 25% in size; note: potency is the fitted concentration of half-maximal effect; for activity change, negative = inhibition: % is set by controls: 0 for no effect and ±100 for the full control effect
Chain of Rap guanine nucleotide exchange factor 4 (Homo sapiens) (Q8WZA2 whole entry, looked up): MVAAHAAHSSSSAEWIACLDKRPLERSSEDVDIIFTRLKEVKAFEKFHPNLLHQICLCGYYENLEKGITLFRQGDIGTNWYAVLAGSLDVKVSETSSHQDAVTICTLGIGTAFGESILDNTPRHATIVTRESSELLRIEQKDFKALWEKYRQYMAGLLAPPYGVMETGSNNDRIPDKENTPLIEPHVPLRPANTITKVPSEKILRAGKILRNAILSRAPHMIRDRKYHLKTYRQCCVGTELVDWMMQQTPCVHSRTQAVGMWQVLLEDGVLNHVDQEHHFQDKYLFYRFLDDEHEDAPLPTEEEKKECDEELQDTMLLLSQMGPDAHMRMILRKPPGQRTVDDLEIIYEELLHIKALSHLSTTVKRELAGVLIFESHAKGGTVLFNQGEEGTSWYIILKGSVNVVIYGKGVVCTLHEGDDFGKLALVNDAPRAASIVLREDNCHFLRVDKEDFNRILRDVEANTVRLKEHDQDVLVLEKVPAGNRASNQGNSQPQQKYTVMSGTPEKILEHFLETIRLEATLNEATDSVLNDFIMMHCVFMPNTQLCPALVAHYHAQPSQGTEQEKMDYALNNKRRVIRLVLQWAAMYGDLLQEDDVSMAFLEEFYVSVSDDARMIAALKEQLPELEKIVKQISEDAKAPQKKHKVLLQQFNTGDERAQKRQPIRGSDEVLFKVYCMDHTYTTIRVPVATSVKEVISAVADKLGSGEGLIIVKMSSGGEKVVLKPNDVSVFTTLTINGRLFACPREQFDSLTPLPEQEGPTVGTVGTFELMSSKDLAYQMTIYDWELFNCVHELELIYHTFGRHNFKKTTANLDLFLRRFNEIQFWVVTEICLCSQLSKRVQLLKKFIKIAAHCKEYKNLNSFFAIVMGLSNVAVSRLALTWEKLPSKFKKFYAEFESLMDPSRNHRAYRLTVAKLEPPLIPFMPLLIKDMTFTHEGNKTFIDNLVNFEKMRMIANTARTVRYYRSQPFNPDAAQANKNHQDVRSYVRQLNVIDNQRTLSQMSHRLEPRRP

[2] = target: Catechol O-methyltransferase (Homo sapiens) (UniProt P21964); test: Confirmatory Screen for Target Class Profiling of Small Molecule Inhibitors of Methyltransferases (AID 1745852; calls by dose curve; note: potency is the fitted concentration of half-maximal effect; for activity change, negative = inhibition: % is set by controls: 0 for no effect and ±100 for the full control effect); details: MTase-Glo luminescence, SAH detection, recombinant enzyme; measured here: COMT max response; stronger effect = lower value
Chain of Catechol O-methyltransferase (Homo sapiens) (P21964 whole entry, looked up): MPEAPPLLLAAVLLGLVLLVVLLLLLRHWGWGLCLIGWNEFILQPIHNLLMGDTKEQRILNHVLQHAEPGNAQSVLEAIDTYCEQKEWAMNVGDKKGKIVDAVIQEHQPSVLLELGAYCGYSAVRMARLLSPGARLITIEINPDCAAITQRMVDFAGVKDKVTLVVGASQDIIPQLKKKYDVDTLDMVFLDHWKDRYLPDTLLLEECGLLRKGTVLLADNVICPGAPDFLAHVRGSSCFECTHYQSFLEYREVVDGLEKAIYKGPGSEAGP

[3] = target: Guanidinoacetate N-methyltransferase (Homo sapiens) (UniProt Q14353); test: as above; details: MTase-Glo luminescence, SAH detection, recombinant enzyme; activity change, negative = inhibition: at 57.3 µM (top of the series)
[4] = target: Nicotinamide N-methyltransferase (Homo sapiens) (UniProt P40261); test: as above; details: MTase-Glo luminescence, SAH detection, recombinant enzyme; measured here: NNMT max response; stronger effect = lower value
Chain of Nicotinamide N-methyltransferase (Homo sapiens) (P40261 whole entry, looked up): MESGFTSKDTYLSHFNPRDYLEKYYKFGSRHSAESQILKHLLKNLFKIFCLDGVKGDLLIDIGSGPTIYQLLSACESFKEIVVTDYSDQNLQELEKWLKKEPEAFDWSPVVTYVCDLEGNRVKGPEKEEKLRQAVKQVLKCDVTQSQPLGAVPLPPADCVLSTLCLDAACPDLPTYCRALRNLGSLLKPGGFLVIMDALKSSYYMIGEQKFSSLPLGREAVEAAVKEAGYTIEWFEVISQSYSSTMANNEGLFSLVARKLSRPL

[5] = target: Phenylethanolamine N-methyltransferase (Homo sapiens) (UniProt P11086); test: as above; details: MTase-Glo luminescence, SAH detection, recombinant enzyme; measured here: PNMT max response; stronger effect = lower value
Chain of Phenylethanolamine N-methyltransferase (Homo sapiens) (P11086 whole entry, looked up): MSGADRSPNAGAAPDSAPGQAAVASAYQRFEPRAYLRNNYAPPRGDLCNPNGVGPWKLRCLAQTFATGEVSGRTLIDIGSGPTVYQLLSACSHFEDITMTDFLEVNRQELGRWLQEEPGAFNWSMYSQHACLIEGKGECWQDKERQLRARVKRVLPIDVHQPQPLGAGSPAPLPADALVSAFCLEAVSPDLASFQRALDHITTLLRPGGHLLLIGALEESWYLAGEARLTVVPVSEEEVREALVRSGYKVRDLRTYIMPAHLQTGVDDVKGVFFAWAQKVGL

[6] = NCATS anti-infectives library activity on HEK293 viability as a counter-qHTS vs the C. elegans viability qHTS (AID 1745854); details: HEK293 viability counter-screen; series mostly up to 41.8 µM; note: % is set by controls: 0 for no effect and ±100 for the full control effect
Method in brief: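 HEK293 cells, 1500 per well, exposed 24 hr at 37C in 5% CO2 to compounds in a 1:5 titration, up to 41.7 uM final. Viability read as CellTiter-Glo luminescence after 10 min at room temperature.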

[7] = Viability counterscreen for antagonist of constitutive androstane receptor (CAR) against the NCATS DSHEA and TCM libraries (AID 1794837); details: CAR reporter cell line viability counterscreen, qHTS; series mostly up to 40 µM;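 note: compound exposure lasted 24 h before viability reading; 0% is about no effect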
Method in brief: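 Counterscreen performed in a 1536-well qHTS format using HepG2-CYP2B6-hCAR cells; samples titrated in the presence of 48 uM CITCO, with viability measured fluorometrically (405/540 nm) after 24 h.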

[8] = Viability counterscreen for agonist of constitutive androstane receptor (CAR) against the NCATS DSHEA and TCM libraries (AID 1794838); details: HepG2 cell viability counterscreen, CAR agonist assay; series mostly up to 40 µM; note: 0% is about no effect
Method in brief: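 Multiplexed counterscreen: after 24 h compound exposure with 0.75 uM PK11195, HepG2-CYP2B6-hCAR viability was quantified fluorimetrically (CellTiter-Fluor, 405/540 nm) prior to the ONE-Glo luciferase read.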

[9] = target: Nuclear receptor subfamily 1 group I member 3 (Homo sapiens) (UniProt Q14994); test: Primary qHTS for agonist of constitutive androstane receptor (CAR) against the NCATS DSHEA and TCM libraries (AID 1794839); details: CAR agonist reporter cells, qHTS luminescence; series mostly up to 40 µM;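 note: HepG2 cells expressing human CAR with a CYP2B6 reporter plus PK11195 antagonist; luciferase reporter luminescence read with ONE-Glo; 0% is about no effect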
Chain of Nuclear receptor subfamily 1 group I member 3 (Homo sapiens) (Q14994 whole entry, looked up): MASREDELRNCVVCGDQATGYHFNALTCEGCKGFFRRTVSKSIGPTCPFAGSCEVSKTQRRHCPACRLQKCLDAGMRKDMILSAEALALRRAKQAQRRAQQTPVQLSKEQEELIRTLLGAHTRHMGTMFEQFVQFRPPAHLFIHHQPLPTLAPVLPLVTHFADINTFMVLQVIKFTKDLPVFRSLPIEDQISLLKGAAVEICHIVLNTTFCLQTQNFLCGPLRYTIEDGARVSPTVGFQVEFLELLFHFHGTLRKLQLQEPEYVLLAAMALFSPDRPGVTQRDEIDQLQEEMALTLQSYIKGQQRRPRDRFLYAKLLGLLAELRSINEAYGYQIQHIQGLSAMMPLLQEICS
Method in brief: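 Concentration–response screen in HepG2-CYP2B6-hCAR cells under 0.75 µM PK11195; 24 h exposure; luminescent reporter signal with multiplexed fluorescent viability.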

C[C@H](N)[C@H](O)c1ccc(O)c(O)c1
Potency [1]: inactive

Clc1ccc(CSC(Cn2ccnc2)c2ccc(Cl)cc2Cl)cc1 (centres undefined)
Potency [1]: 22.1 µM (active)

C=CCN1CC[C@]23CCCC[C@H]2[C@H]1Cc1ccc(O)cc13
activity [2]: 0.434%
activity change, negative = inhibition [3]: 3.29%
activity [4]: -15.3%
activity [5]: 2.6%

Cc1nnc2n1-c1sc(CCc3ccc(CC(C)C)cc3)cc1C(c1ccccc1Cl)=NC2C (centres undefined)
activity [2]: -12.7%
Potency [3]: 48.2 µM (active)
activity [4]: -36.8%
activity [5]: -8.97%

C[C@@H]1CC[C@H]2[C@@H](C)C(=O)O[C@@H]3O[C@@]4(C)CC[C@@H]1[C@]32OO4
outcome [6]: inactive

C[C@]12CC[C@H](O)CC1=CC[C@@H]1[C@@H]2CC[C@]2(C)C(=O)CC[C@@H]12
outcome [7]: inactive
outcome [8]: inactive
outcome [9]: inactive

— PubChem BioAssay (NCATS)
